# Laboratory results reported in PubChem BioAssay (Tox21).
# Several values for one entry are separate records, joined by “and”; a condition that tells them apart may be missing. Equal entries are not always repeated. A structure can be active in one record and inactive in another. Activity calls are given as the source filed them. Where a call stands in place of a potency, no number is given. Unless noted, the call rests on the fitted dose curve; in most records, active means well fitted curve in the direction sought with a large enough effect in the repeat runs; inconclusive means weak or mixed curves; inactive means no such curve, though single readings can be large; an effect the other way counts as inactive or inconclusive.
# Experiments:
# [1] = qHTS assay to identify small molecule antagonists of the glucocorticoid receptor (GR) signaling pathway - cell viability counter screen (AID 720693); further: nearly all actives have a fitted effect of over 55% in size; further: potency means the concentration at half of the fitted maximal effect
# [2] = qHTS assay for identifying genotoxic compounds that show differential cytotoxicity against isogenic chicken DT40 cell lines with known DNA damage response pathways - wild type cell line (AID 743012); further: nearly all actives have a fitted effect of over 60% in size; further: potency means the concentration at half of the fitted maximal effect
# In short: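 Endpoint: CellTiter-Glo luminescence, 30 min RT. Cells: wild type DT40, 300/well. Exposure: compounds in DMSO, 40 h, 37 C/5% CO2, after ~0.5 h pre-incubation.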
# [3] = qHTS assay for identifying genotoxic compounds that show differential cytotoxicity against isogenic chicken DT40 cell lines with known DNA damage response pathways - Rev3 mutant cell line (AID 743014); further: nearly all actives have a fitted effect of over 55% in size; further: potency means the concentration at half of the fitted maximal effect
# [4] = qHTS assay for identifying genotoxic compounds that show differential cytotoxicity against isogenic chicken DT40 cell lines with known DNA damage response pathways - Rad54/Ku70 mutant cell line (AID 743015); further: nearly all actives have a fitted effect of over 60% in size; further: potency means the concentration at half of the fitted maximal effect
# [5] = qHTS assay to identify small molecule antagonists of the androgen receptor (AR) signaling pathway - cell viability counter screen (AID 743033; further: nearly all actives have a fitted effect of over 45% in size; further: potency means the concentration at half of the fitted maximal effect)
# [6] = qHTS assay to identify small molecule antagonists of the androgen receptor (AR) signaling pathway using the MDA cell line - cell viability counter screen (AID 743041; further: nearly all actives have a fitted effect of over 45% in size; further: potency means the concentration at half of the fitted maximal effect)
# In short: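 Cytotoxicity counter screen: MDA-kb2 AR-luc cells, compound + R1881, 16 h, 37C, 0% CO2; CellTiter-Fluor added at 15.5 h, fluorescence read after 30 min.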
# [7] = qHTS assay to identify small molecule antagonists of the thyroid receptor (TR) signaling pathway - cell viability counter screen (AID 743064); further: nearly all actives have a fitted effect of over 50% in size; further: potency means the concentration at half of the fitted maximal effect
# In short: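 Counter screen for cytotoxicity: compound plus T3 (1 nM final) on GH3.TRE-Luc cells, 23.5 h at 37 °C, then fluorescence viability readout with CellTiter-Fluor.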
# [8] = qHTS assay to identify small molecule antagonists of the thyroid receptor (TR) signaling pathway (AID 743065); further: nearly all actives have a fitted effect of over 55% in size; further: potency means the concentration at half of the fitted maximal effect
# In short: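 GH3.TRE-Luc rat pituitary cells (two TREs driving luciferase) were dosed with compound, then stimulated with 1 nM T3 (final) for 23.5 h at 37 C. ONE-Glo luminescence was the read-out, with CellTiter-Fluor fluorescence as the cytotoxicity counter-screen.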
# [9] = tested on: thyroid hormone receptor (rat, GH3 cells); test: qHTS assay to identify small molecule agonists of the thyroid receptor (TR) signaling pathway (AID 743066; calls by dose curve)
# [10] = target: Estrogen receptor (Homo sapiens) (UniProt P03372); test: qHTS assay to identify small molecule antagonists of the estrogen receptor alpha (ER-alpha) signaling pathway (AID 743069; active means well fitted curve in the direction sought with a large enough effect in the signal ratio in the repeat runs, not every such curve was filed as active; inconclusive means weak or mixed curves, or effect the other way; inactive means no such curve, though single readings can be large or run the other way; the % refers to the signal ratio)
# Sequence of Estrogen receptor (Homo sapiens) (P03372 whole entry, looked up): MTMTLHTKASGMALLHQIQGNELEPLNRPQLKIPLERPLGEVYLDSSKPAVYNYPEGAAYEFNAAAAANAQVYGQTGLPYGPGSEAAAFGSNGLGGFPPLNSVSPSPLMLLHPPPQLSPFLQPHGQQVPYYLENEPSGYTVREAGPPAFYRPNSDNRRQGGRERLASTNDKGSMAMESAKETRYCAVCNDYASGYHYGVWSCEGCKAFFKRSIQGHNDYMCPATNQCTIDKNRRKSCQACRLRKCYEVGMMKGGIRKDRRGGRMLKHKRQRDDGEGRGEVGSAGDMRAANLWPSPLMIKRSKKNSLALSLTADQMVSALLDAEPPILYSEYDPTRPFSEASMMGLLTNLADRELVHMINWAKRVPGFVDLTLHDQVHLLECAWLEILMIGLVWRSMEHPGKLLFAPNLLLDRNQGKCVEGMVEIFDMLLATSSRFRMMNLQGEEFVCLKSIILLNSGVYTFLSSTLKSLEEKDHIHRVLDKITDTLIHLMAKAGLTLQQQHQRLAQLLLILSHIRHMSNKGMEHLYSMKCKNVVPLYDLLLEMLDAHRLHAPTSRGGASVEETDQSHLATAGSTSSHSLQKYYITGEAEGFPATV
# In short: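 Beta-lactamase FRET fluorescence is read after 2 hr at room temperature with LiveBLAzer B/G substrate. Before that, ER-alpha-bla HEK293 cells sit 4 hr after plating, then receive compound plus 17beta-estradiol and incubate 18 hr at 37C.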
# [11] = qHTS assay to identify small molecule antagonists of the estrogen receptor alpha (ER-alpha) signaling pathway - cell viability counter screen (AID 743074; calls by dose curve;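 further: HEK293 cells carrying ER-alpha-UAS-bla reporter stimulated with 17beta-estradiol; nearly all actives have a fitted effect of over 45% in size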; further: potency means the concentration at half of the fitted maximal effect)
# [12] = target: Estrogen receptor (Homo sapiens) (UniProt P03372); test: qHTS assay to identify small molecule agonists of the estrogen receptor alpha (ER-alpha) signaling pathway (AID 743075; calls by dose curve;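 further: HEK293 GripTite cells with ER-alpha and UAS-driven beta-lactamase reporter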; further: potency means the concentration at half of the fitted maximal effect)
# [13] = target: Estrogen receptor (Homo sapiens) (UniProt P03372); test: qHTS assay to identify small molecule agonists of the estrogen receptor alpha (ER-alpha) signaling pathway using the BG1 cell line (AID 743079); settings: BG1Luc4E2 cells, ERE-luciferase agonist, 22 h; activation: at 70.3 µM (top of the series) unless noted; further: nearly all actives have a fitted effect of over 20% in size; further: potency means the concentration at half of the fitted maximal effect
# [14] = qHTS assay to identify small molecule antagonists of the estrogen receptor alpha (ER-alpha) signaling pathway using the BG1 cell line (AID 743080; calls by dose curve;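 further: BG1 cells stimulated with 17beta-estradiol alongside compound; nearly all actives have a fitted effect of over 25% in size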)
# In short: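 Seeding, 24 h rest, compound transfer from DMSO, 17beta-estradiol addition, 21.5 h incubation, CellTiter-Fluor (30 min, 37 C), then ONE-Glo (30 min, room temperature): this sequence was run on BG1-Luc-4E2 reporter cells.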
# [15] = qHTS assay to identify small molecule antagonists of the estrogen receptor alpha (ER-alpha) signaling pathway using the BG1 cell line - cell viability counter screen (AID 743081);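 further: compound given together with 17beta-estradiol as the ER stimulus; nearly all actives have a fitted effect of over 45% in size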; further: potency means the concentration at half of the fitted maximal effect
# Aromatase (Homo sapiens) = Aromatase (Homo sapiens) (UniProt P11511); test: qHTS assay to identify aromatase inhibitors (AID 743083); further: nearly all actives have a fitted effect of over 55% in size; further: potency means the concentration at half of the fitted maximal effect
# Sequence of Aromatase (Homo sapiens) (P11511 whole entry, looked up): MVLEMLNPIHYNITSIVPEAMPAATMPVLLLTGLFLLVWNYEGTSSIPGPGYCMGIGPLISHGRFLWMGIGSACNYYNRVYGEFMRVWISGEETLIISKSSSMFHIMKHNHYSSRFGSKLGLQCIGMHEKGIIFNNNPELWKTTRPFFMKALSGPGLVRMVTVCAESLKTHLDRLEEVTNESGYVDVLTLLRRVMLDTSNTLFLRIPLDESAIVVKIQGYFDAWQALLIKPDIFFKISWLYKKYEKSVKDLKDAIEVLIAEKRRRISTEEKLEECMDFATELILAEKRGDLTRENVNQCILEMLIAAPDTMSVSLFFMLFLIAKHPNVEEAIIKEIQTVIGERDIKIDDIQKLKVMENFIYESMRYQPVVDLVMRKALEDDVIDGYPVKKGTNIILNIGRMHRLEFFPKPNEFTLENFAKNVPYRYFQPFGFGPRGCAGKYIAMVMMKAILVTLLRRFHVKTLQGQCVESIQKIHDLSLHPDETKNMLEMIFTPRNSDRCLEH
# [16] = target: Androgen receptor (Homo sapiens) (UniProt P10275); test: qHTS assay to identify small molecule antagonists of the androgen receptor (AR) signaling pathway (AID 743035; active means well fitted inhibition curve with a large enough effect in the signal ratio in the repeat runs, not every such curve was filed as active; inconclusive means weak or mixed curves, or effect the other way; inactive means no such curve, though single readings can be large or run the other way; the % refers to the signal ratio; further: potency means the concentration at half of the fitted maximal effect)
# Sequence of Androgen receptor (Homo sapiens) (P10275 whole entry, looked up): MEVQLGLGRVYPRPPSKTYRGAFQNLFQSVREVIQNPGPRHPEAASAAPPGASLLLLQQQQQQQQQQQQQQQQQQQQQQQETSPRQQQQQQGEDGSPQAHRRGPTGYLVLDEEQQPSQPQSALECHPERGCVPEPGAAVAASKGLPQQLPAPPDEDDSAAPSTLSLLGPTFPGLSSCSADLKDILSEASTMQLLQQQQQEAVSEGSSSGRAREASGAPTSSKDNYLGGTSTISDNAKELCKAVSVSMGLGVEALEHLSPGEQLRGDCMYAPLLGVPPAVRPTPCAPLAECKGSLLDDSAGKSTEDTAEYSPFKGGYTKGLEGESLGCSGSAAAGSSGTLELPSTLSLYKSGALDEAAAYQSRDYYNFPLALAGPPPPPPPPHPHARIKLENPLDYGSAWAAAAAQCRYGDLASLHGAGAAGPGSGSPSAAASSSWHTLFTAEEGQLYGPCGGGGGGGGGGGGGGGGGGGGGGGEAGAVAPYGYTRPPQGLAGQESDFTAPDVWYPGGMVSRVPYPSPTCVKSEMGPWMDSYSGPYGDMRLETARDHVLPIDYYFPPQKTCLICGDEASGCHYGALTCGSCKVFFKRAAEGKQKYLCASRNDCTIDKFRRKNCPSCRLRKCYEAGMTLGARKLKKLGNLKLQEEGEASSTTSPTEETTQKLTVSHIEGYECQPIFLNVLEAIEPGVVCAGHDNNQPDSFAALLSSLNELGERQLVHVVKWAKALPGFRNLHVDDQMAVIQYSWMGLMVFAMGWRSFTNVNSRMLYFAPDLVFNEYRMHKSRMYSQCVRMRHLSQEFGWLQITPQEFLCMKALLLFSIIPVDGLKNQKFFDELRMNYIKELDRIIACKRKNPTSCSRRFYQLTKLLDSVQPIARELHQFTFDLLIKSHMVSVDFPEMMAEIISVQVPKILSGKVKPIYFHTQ
# In short: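 R1881 agonist challenge of a HEK293 UAS-beta-lactamase AR reporter line in the presence of compound (16 h, 37C); signal taken as FRET fluorescence after 2 h with LiveBLAzer B/G substrate at room temperature.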
# [17] = target: Androgen receptor (Homo sapiens) (UniProt P10275); test: qHTS assay to identify small molecule agonists of the androgen receptor (AR) signaling pathway (AID 743036; active means well fitted activation curve with a large enough effect in the signal ratio in the repeat runs, with a control signal flat, not every such curve was filed as active; inconclusive means weak or mixed curves, or effect the other way; inactive means no such curve, though single readings can be large or run the other way; the % refers to the signal ratio)
# In short: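 In this Tox21 qHTS, 2,000 HEK293 AR-bla cells per well were incubated with compounds for 16 h at 37C and 5% CO2. Fluorescence intensity was recorded 2 h after adding LiveBLAzer B/G FRET substrate at room temperature.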
# [18] = target: Androgen receptor (Homo sapiens) (UniProt P10275); test: qHTS assay to identify small molecule agonists of the androgen receptor (AR) signaling pathway using the MDA cell line (AID 743040; further: nearly all actives have a fitted effect of over 20% in size); settings: MDA-kb2 AR-luc cells, MMTV luciferase, 16 h, stronger effect = higher value
# In short: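 Luciferase read-out, ONE-Glo, 30 min RT. Cells: MDA-kb2 AR-luc, MMTV promoter with AR and GR response elements. Compound exposure 16 h, 37C, 0% CO2, after 5 h pre-incubation. qHTS agonist mode.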
# [19] = target: Androgen receptor (Homo sapiens) (UniProt P10275); test: qHTS assay to identify small molecule antagonists of the androgen receptor (AR) signaling pathway using the MDA cell line (AID 743042; further: nearly all actives have a fitted effect of over 55% in size; further: potency means the concentration at half of the fitted maximal effect)
# In short: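 MDA-kb2 breast carcinoma cells carrying MMTV-luciferase (AR/GR responsive) were co-treated with compounds and the agonist R1881 for 16 h at 37C. Inhibition read as ONE-Glo luminescence; CellTiter-Fluor fluorescence measured in parallel for cytotoxicity.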
compound,measurement,setting,value
CCC/C=N/O,Potency,[1],inactive
same,Potency,[2],inactive
same,Potency,[3],inactive
same,Potency,[4],inactive
same,Potency,[5],inactive
same,Potency,[6],inactive
same,Potency,[7],inactive
same,Potency,[8],inactive
same,Potency,[9],inactive
same,Potency,[10],inactive
same,Potency,[11],inactive
same,Potency,[12],inactive
same,Potency,[13],inactive
same,Potency,[14],inactive
same,Potency,[15],inactive
same,Potency,Aromatase (Homo sapiens),inactive
COP(=S)(OC)Oc1ccc(S(=O)(=O)N(C)C)cc1,Potency,[1],inactive
same,Potency,[2],19.3 µM (active)
same,Potency,[3],inactive and 24.3 µM (active)
same,Potency,[4],inactive and 34.4 µM (active)
same,Potency,[5],inactive
same,Potency,[16],inactive
same,Potency,[17],inactive
same,activity change,[18]; at 70.3 µM (top of the series),-0.992% (inactive) and -9.46% (inactive)
same,Potency,[6],inactive
same,Potency,[19],inactive and 61.1 µM (active)
same,Potency,[7],inactive
same,Potency,[9],inactive
same,Potency,[10],inactive
same,Potency,[11],inactive
same,Potency,[12],inactive
same,Potency,[13],inactive
same,Potency,[14],inactive
same,Potency,[15],inactive
same,Potency,Aromatase (Homo sapiens),inactive and 61.1 µM (active)
CCC(=O)Nc1ccc(Cl)c(Cl)c1,Potency,[1],inactive
same,Potency,[2],inactive
same,Potency,[3],inactive
same,Potency,[4],inactive
same,Potency,[5],inactive
same,Potency,[16],22.3 µM (active) and 24.5 µM (active)
same,Potency,[17],inactive
same,activity change,[18]; at 70.3 µM (top of the series),-3.69% (inactive)
same,activity change,[18]; at 95 µM (top of the series),-4.49% (inactive)
same,Potency,[6],inactive
same,Potency,[19],48.6 µM (active)
same,Potency,[7],inactive
same,Potency,[8],49.5 µM (active)
same,Potency,[9],inactive
same,Potency,[11],inactive
same,Potency,[15],inactive
same,Potency,Aromatase (Homo sapiens),inactive
O=C(O)c1nn(Cc2ccc(Cl)cc2Cl)c2ccccc12,Potency,[1],inactive
same,Potency,[2],inactive
same,Potency,[3],inactive
same,Potency,[4],inactive
same,Potency,[5],inactive
same,Potency,[16],inactive
same,activity change,[18]; at 70.3 µM (top of the series),1.75% (inactive) and 0.87% (inactive)
same,Potency,[6],inactive
same,Potency,[19],inactive
same,Potency,[7],inactive
same,Potency,[9],inactive
same,Potency,[10],inactive
same,Potency,[11],inactive
same,Potency,[12],95.2 nM [inconclusive] (active) and inactive
same,Potency,[13],6.68 µM (active) and inactive
same,Potency,[14],inactive
same,Potency,[15],inactive
same,Potency,Aromatase (Homo sapiens),inactive
CCC1(c2ccc(N)cc2)CCC(=O)NC1=O (centres undefined),Potency,[1],inactive
same,Potency,[2],inactive
same,Potency,[3],inactive
same,Potency,[4],inactive
same,Potency,[5],inactive
same,Potency,[16],inactive
same,Potency,[17],inactive
same,activity change,[18]; at 70.3 µM (top of the series),-1.61% (inactive) and 2% (inactive)
same,Potency,[6],inactive
same,Potency,[19],inactive
same,Potency,[7],inactive
same,Potency,[8],inactive
same,Potency,[9],inactive
same,Potency,[10],inactive
same,Potency,[11],inactive
same,Potency,[12],inactive
same,Potency,[13],inactive
same,Potency,[14],inactive
same,Potency,[15],inactive
C[C@]12CCC(=O)C=C1CC[C@@H]1[C@@H]2CC[C@@]2(C)[C@H]1CC[C@]2(C)O,Potency,[1],15.5 µM (active)
same,Potency,[2],29.8 µM (active) and 26.6 µM (active) and 21.7 µM (active)
same,Potency,[3],26.6 µM (active) and 29.8 µM (active) and 26 µM (active)
same,Potency,[4],29.8 µM (active) and 26.6 µM (active) and 26.7 µM (active)
same,Potency,[5],inactive
same,Potency,[6],inactive
same,Potency,[7],inactive and 61.4 µM (active)
same,Potency,[8],10.6 µM (active) and 24.5 µM (active)
same,Potency,[9],inactive
same,Potency,[10],inactive
same,Potency,[11],inactive
same,Potency,[12],2.13 µM [inconclusive] (active) and 4.25 µM [inconclusive] (active) and 1.39 µM [inconclusive] (active)
same,Potency,[13],376 nM (active) and 106 nM (active) and 179 nM (active)
same,Potency,[14],inactive
same,Potency,[15],inactive
same,Potency,Aromatase (Homo sapiens),inactive
Clc1cccc(C(Cl)(Cl)Cl)n1,Potency,[1],inactive
same,Potency,[2],inactive
same,Potency,[3],inactive
same,Potency,[4],inactive
same,Potency,[5],inactive
same,Potency,[16],inactive
same,Potency,[17],inactive
same,activity change,[18]; at 70.3 µM (top of the series),0.42% (inactive) and 1.19% (inactive)
same,Potency,[6],inactive
same,Potency,[19],inactive
same,Potency,[7],inactive
same,Potency,[8],inactive
same,Potency,[9],inactive
same,Potency,[10],inactive
same,Potency,[11],inactive
same,Potency,[12],inactive
same,Potency,[13],inactive
same,Potency,[14],inactive
same,Potency,[15],inactive
same,Potency,Aromatase (Homo sapiens),inactive
COc1ccc(O)c(C(C)(C)C)c1,Potency,[1],inactive
same,Potency,[2],inactive
same,Potency,[3],inactive
same,Potency,[4],inactive
same,Potency,[5],inactive
same,Potency,[6],inactive
same,Potency,[7],inactive
same,Potency,[8],inactive
same,Potency,[9],inactive
same,Potency,[10],inactive
same,Potency,[11],inactive
same,Potency,[12],inactive
same,Potency,[13],inactive
same,Potency,[14],inactive
same,Potency,[15],inactive
same,Potency,Aromatase (Homo sapiens),inactive
O=C(O)CF,Potency,[1],inactive
same,Potency,[2],inactive
same,Potency,[3],inactive
same,Potency,[4],inactive
same,Potency,[5],inactive
same,Potency,[6],inactive
same,Potency,[7],inactive
same,Potency,[8],inactive
same,Potency,[9],inactive
same,Potency,[10],inactive
same,Potency,[11],inactive
same,Potency,[12],inactive
same,Potency,[13],inactive
same,Potency,[14],inactive
same,Potency,[15],inactive
same,Potency,Aromatase (Homo sapiens),inactive
C=CC(=O)OCC(CC)(COC(=O)C=C)COC(=O)C=C,Potency,[1],12.6 µM (active) and 11 µM (active)
same,Potency,[2],2.8 µM (active) and 3.06 µM (active)
same,Potency,[3],1.58 µM (active) and 3.06 µM (active)
same,Potency,[4],2.5 µM (active) and 2.43 µM (active)
same,Potency,[5],7.97 µM (active) and 12.3 µM (active)
same,Potency,[16],4.48 µM (active)
same,activity change,[18]; at 70.3 µM (top of the series),-11.9% (inactive)
same,activity change,[18]; at 95 µM (top of the series),-11.2% (inactive)
same,Potency,[6],62.8 µM (active) and 30.6 µM (active)
same,Potency,[19],8.87 µM (active) and 6.86 µM (active)
same,Potency,[7],4.99 µM (active) and 6.86 µM (active)
same,Potency,[8],3.15 µM (active) and 4.33 µM (active)
same,Potency,[9],inactive
same,Potency,[11],56.4 µM (active) and 54.9 µM (active)
same,Potency,[12],22.5 µM [inconclusive] (active) and 9.77 µM [inconclusive] (active)
same,Potency,[15],79 µM (active) and 54.5 µM (active)
same,Potency,Aromatase (Homo sapiens),4.99 µM (active) and 6.86 µM (active)
CCOP(=S)(OCC)OP(=S)(OCC)OCC,Potency,[1],inactive
same,Potency,[2],inactive
same,Potency,[3],inactive
same,Potency,[4],inactive
same,Potency,[5],inactive
same,Potency,[16],inactive
same,Potency,[17],inactive
same,activity change,[18]; at 70.3 µM (top of the series),-0.0098% (inactive)
same,Potency,[6],inactive
same,Potency,[19],inactive
same,Potency,[7],inactive
same,Potency,[8],inactive
same,Potency,[9],inactive
same,Potency,[11],inactive
same,Potency,[15],inactive
same,Potency,Aromatase (Homo sapiens),inactive
COC(=O)Nc1nc2ccccc2[nH]1,Potency,[1],inactive
same,Potency,[2],9.69 µM (active) and 8.63 µM (active)
same,Potency,[3],6.11 µM (active) and 6.86 µM (active)
same,Potency,[4],6.86 µM (active) and 7.7 µM (active)
same,Potency,[5],inactive
same,activity change,[18]; at 70.3 µM (top of the series),0.968% (inactive) and 4.32% (inactive)
same,Potency,[6],inactive
same,Potency,[19],inactive
same,Potency,[7],12.2 µM (active)
same,Potency,[8],5.45 µM (active) and 7.7 µM (active)
same,Potency,[9],inactive
same,Potency,[11],inactive
same,Potency,[15],inactive
same,Potency,Aromatase (Homo sapiens),inactive
